# Assay results published in PubChem BioAssay (NCATS).
# Results filed as inconclusive are left out. The source made the active and inactive calls. Unless noted, calls follow the shape of the dose curve; as a rule, active = well fitted curve in the direction sought with a large enough effect; inconclusive = small, poorly fitted or top-dose-only effect, or another doubt; inactive = no such curve, though single readings can be large; an effect the other way counts as inactive or inconclusive.
# Experiments:
# [1] = molecular target: Rap guanine nucleotide exchange factor 3 (Homo sapiens) (UniProt O95398); assay: Confirmatory qHTS for agonist of cAMP-regulated guanine nucleotide exchange factor 3 (EPAC1) (AID 1645881); settings: EPAC1 Rap1B BODIPY-GDP exchange fluorescence, 100% = cAMP control response; series mostly up to 154 µM;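 also: EPAC1 catalysed release of BODIPY-GDP from Rap1B seen as fluorescence loss; nearly all actives have a fitted effect of over 75% in size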
# [2] = molecular target: Rap guanine nucleotide exchange factor 4 (Homo sapiens) (UniProt Q8WZA2); assay: Confirmatory qHTS for agonist of cAMP-regulated guanine nucleotide exchange factor 4 (EPAC2) (AID 1645884); settings: EPAC2 GEF activity, Rap1B-BODIPY-GDP fluorescence, percent relative to cAMP agonist control; series mostly up to 154 µM;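 also: nucleotide exchange releases bodipy-GDP from Rap1 and this lowers its fluorescence; % is scaled to controls: 0 for no effect and ±100 for the full control effect; nearly all actives have a fitted effect of over 65% in size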
# [3] = molecular target: Rap guanine nucleotide exchange factor 3 (Homo sapiens) (UniProt O95398); assay: Counterscreen qHTS for antagonist of cAMP-regulated guanine nucleotide exchange factor 3 (EPAC1) (AID 1645888); settings: Rap1B-BODIPY-GDP nucleotide exchange, fluorescence; series mostly up to 154 µM;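 also: fluorescence loss as bound BODIPY-GDP is released from Rap1B; % of control where 0% means no effect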
# In short: (§1)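 Rap1B–BODIPY-GDP (250 nM) with 50 uM GDP; compounds pin-transferred to 9.74 nM–152 uM final (activator) or from 7.32 nM upwards (inhibitor). Fluorescence Ex/Em 480/540 nm read at 5 and 30 min, then after adding cAMP or buffer, at room temperature.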
# [4] = molecular target: Rap guanine nucleotide exchange factor 3 (Homo sapiens) (UniProt O95398); assay: Counterscreen qHTS for agonist of cAMP-regulated guanine nucleotide exchange factor 3 (EPAC1) (AID 1645889); settings: EPAC1 Rap1B-BODIPY-GDP exchange, fluorescence; series mostly up to 154 µM; also: % of control where 0% means no effect; nearly all actives have a fitted effect of over 40% in size
# In short: as §1
# [5] = molecular target: Phospholipid hydroperoxide glutathione peroxidase GPX4 (Homo sapiens) (UniProt P36969); assay: Primary qHTS Assay for Inhibitors of Recombinant Selenoprotein Glutathione Peroxidase 4 (GPX4) (AID 1845192); settings: recombinant GPX4, GR-coupled NADPH fluorescence, 15 min; series mostly up to 27.8 µM; also: nearly all actives have a fitted effect of over 65% in size; as to activity change, negative = inhibition: % is scaled to controls: 0 for no effect and ±100 for the full control effect
# In short: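 GR-coupled assay: recombinant GPX4 preincubated 30 min with compound at room temperature; final 200 nM GPX4, 1 mM GSH, 0.5 mM cumene hydroperoxide, 0.5 mM NADPH, 100 nM GR, 0.01% BSA, pH 7.5 Tris. NADPH fluorescence (340/450 nm) read at 0 and 15 min.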
# [6] = Primary fluorescence-based thiol-reactive (MSTI) qHTS assay for identification of artifact compounds. (AID 1845221); settings: MSTI thiol-reactivity probe, 1 h; series mostly up to 53.8 µM; also: nearly all actives have a fitted effect of over 65% in size; also: potency is read from the fitted curve at half-maximal effect
# In short: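 Reactivity toward the thiol probe MSTI (4 uM) is scored by fluorescence at Ex/Em 525/598 nm after 1 h at room temperature. Acetyl-MSTI and MSTI define the activity scale.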
# [7] = molecular target: Catechol O-methyltransferase (Homo sapiens) (UniProt P21964); assay: Confirmatory Screen for Target Class Profiling of Small Molecule Inhibitors of Methyltransferases (AID 1745852; calls by dose curve; also: potency is read from the fitted curve at half-maximal effect; as to activity change, negative = inhibition: % is scaled to controls: 0 for no effect and ±100 for the full control effect); settings: MTase-Glo luminescence, SAH detection, recombinant enzyme; measured here: COMT max response; stronger effect = lower value
# [8] = molecular target: Guanidinoacetate N-methyltransferase (Homo sapiens) (UniProt Q14353); assay: as above; settings: MTase-Glo luminescence, SAH detection, recombinant enzyme; activity change, negative = inhibition: at 57.3 µM (top of the series) unless noted
# [9] = molecular target: Nicotinamide N-methyltransferase (Homo sapiens) (UniProt P40261); assay: as above; settings: MTase-Glo luminescence, SAH detection, recombinant enzyme; measured here: NNMT max response; stronger effect = lower value
# [10] = molecular target: Phenylethanolamine N-methyltransferase (Homo sapiens) (UniProt P11086); assay: as above; settings: MTase-Glo luminescence, SAH detection, recombinant enzyme; measured here: PNMT max response; stronger effect = lower value
# [11] = molecular target: Glutathione peroxidase 1 (Homo sapiens) (UniProt P07203); assay: Primary qHTS Assay for Inhibitors of Recombinant Selenoprotein Glutathione Peroxidase 1 (GPX1) (AID 1845191); settings: recombinant GPX1, GR-coupled NADPH fluorescence, 15 min; series mostly up to 27.7 µM; also: nearly all actives have a fitted effect of over 65% in size
# In short: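 GR-coupled assay: compounds preincubated 30 min at room temperature with GPX1, then reaction started with CHP; final 10 nM GPX1, 1 mM GSH, 0.5 mM CHP, 0.5 mM NADPH, 100 nM GR, 0.01% BSA, pH 7.5 Tris buffer. NADPH fluorescence (340/450 nm) read at 0 and 15 min.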
# [12] = molecular target: Luciferin 4-monooxygenase (Photinus pyralis) (UniProt P08659); assay: Primary firefly luciferase (FLuc) qHTS assay for identification of artifact compounds. (AID 1845220); settings: purified firefly luciferase, luminescence, 5 min; series mostly up to 54.1 µM; also: nearly all actives have a fitted effect of over 60% in size;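 as to activity change, negative = inhibition: plate controls were DMSO vehicle for no effect and no enzyme for full effect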
# In short: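 Enzymatic FLuc inhibition assay: compounds pre-exposed to luciferin/ATP (10 uM each) for 15 min, then purified P. pyralis enzyme at 10 nM added. Read-out: luminescence at 5 min.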
# [13] = molecular target: Rap guanine nucleotide exchange factor 4 (Homo sapiens) (UniProt Q8WZA2); assay: Confirmatory qHTS for antagonist of cAMP-regulated guanine nucleotide exchange factor 4 (EPAC2) (AID 1645885); settings: EPAC2 Rap1B-BODIPY-GDP exchange fluorescence, biochemical; series mostly up to 12.7 µM; also: % is scaled to controls: 0 for no effect and ±100 for the full control effect; nearly all actives have a fitted effect of over 25% in size
# Sequence of Glutathione peroxidase 1 (Homo sapiens) (P07203 whole entry, looked up): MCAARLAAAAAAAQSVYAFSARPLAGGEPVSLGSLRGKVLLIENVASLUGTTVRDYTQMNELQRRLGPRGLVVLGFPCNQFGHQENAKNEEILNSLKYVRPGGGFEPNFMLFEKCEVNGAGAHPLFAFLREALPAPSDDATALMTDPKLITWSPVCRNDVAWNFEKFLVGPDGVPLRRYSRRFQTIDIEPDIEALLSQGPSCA
# Sequence of Catechol O-methyltransferase (Homo sapiens) (P21964 whole entry, looked up): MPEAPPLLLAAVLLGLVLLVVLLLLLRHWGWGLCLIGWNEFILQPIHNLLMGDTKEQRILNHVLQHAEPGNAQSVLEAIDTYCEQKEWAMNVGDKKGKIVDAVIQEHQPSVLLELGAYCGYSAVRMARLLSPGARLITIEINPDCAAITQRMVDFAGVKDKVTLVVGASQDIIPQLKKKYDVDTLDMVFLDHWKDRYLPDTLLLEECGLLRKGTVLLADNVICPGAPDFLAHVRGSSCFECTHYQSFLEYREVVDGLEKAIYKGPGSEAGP
# Sequence of Phospholipid hydroperoxide glutathione peroxidase GPX4 (Homo sapiens) (P36969 whole entry, looked up): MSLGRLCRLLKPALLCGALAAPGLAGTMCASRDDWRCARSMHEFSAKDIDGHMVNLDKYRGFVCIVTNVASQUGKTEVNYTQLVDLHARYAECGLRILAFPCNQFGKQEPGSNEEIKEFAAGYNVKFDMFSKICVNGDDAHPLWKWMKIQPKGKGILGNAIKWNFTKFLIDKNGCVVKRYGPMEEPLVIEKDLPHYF
# Sequence of Rap guanine nucleotide exchange factor 4 (Homo sapiens) (Q8WZA2 whole entry, looked up): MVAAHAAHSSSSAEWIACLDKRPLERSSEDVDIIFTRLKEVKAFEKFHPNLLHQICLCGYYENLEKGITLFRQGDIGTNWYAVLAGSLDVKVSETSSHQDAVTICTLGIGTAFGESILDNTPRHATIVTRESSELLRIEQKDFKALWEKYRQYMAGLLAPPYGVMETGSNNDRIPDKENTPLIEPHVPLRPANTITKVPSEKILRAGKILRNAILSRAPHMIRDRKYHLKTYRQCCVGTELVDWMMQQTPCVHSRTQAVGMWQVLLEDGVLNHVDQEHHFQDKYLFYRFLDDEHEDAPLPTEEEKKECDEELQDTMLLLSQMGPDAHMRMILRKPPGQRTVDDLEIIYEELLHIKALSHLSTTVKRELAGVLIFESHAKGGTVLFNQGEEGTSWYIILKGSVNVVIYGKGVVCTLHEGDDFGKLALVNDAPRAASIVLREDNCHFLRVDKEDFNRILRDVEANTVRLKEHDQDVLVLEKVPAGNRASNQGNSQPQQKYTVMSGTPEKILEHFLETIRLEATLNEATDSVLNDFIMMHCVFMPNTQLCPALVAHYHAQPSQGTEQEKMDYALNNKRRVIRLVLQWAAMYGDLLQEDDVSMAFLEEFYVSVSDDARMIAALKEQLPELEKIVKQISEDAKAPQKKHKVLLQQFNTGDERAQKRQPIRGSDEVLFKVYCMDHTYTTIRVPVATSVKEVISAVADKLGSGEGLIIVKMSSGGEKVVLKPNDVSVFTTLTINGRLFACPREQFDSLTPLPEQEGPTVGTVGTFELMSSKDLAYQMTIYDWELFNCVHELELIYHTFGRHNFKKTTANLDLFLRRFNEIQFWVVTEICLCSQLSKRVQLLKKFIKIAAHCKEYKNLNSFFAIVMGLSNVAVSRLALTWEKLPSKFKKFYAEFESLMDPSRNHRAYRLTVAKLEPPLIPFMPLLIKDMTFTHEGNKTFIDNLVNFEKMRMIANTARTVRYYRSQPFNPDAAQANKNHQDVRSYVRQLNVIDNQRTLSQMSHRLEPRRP
# Sequence of Rap guanine nucleotide exchange factor 3 (Homo sapiens) (O95398 whole entry, looked up): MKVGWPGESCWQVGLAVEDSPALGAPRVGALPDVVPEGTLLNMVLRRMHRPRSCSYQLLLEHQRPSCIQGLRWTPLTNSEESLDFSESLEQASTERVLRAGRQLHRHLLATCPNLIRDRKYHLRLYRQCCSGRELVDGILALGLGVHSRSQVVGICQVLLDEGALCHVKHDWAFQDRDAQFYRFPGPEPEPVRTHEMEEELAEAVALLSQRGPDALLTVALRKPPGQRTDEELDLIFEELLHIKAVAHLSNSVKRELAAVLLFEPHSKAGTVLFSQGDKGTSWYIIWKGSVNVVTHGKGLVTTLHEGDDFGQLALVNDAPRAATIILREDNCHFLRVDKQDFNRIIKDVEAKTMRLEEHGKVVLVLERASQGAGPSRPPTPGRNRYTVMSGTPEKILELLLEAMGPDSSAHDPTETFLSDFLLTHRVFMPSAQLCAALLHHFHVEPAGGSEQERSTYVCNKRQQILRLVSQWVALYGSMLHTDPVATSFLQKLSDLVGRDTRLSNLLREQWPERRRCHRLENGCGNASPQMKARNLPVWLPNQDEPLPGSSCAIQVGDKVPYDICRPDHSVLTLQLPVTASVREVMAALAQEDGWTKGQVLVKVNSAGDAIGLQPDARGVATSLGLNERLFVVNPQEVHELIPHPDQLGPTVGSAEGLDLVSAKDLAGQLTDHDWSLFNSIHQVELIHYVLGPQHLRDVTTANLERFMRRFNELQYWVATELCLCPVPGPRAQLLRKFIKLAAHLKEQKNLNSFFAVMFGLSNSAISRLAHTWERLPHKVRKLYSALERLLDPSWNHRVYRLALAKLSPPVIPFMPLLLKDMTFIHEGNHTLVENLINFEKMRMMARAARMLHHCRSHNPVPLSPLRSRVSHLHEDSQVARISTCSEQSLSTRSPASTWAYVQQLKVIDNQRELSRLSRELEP
# Sequence of Phenylethanolamine N-methyltransferase (Homo sapiens) (P11086 whole entry, looked up): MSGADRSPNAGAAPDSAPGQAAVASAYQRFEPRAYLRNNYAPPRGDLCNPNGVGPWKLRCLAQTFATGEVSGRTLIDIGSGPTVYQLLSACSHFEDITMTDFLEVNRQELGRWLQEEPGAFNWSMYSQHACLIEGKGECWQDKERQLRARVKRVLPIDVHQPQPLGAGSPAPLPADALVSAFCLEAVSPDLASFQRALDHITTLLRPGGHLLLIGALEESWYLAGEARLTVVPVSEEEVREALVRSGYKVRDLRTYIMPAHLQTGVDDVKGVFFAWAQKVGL
# Sequence of Nicotinamide N-methyltransferase (Homo sapiens) (P40261 whole entry, looked up): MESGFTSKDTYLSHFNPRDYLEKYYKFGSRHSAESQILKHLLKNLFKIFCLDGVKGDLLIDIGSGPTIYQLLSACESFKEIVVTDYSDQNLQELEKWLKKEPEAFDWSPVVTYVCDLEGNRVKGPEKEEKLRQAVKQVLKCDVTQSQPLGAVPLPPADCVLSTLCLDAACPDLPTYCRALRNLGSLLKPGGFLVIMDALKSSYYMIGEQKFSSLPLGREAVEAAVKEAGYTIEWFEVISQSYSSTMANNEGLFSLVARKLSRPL
compound,measurement,setting,value
CCc1nnc(NS(=O)(=O)c2ccc(NC(=S)NC(=O)/C=C/c3ccc(F)cc3)cc2)s1,outcome,[1],inactive
same,outcome,[2],inactive
same,outcome,[3],inactive
same,outcome,[4],inactive
same,Potency,[5],inactive
same,Potency,[6],inactive
O=C(O)Cn1nnc(-c2ccc(CN(CCCCOc3ccc(CN4CCCC4)cc3)CCc3ccccc3)cc2)n1,activity,[7],-3.03%
same,"activity change, negative = inhibition",[8],0%
same,activity,[9],-1.13%
same,activity,[10],0.559%
same,Potency,[11],inactive
same,Potency,[5],inactive
same,Potency,[12],inactive
same,Potency,[6],inactive
CC1(CO)CC(O)C2(C)CCC3(C)C(=CCC4C5(C=O)CCC(OC6OC(C(=O)O)C(O)C(O)C6OC6OC(C(=O)O)C(O)C(O)C6O)C(C)(C)C5CCC43C)C2C1 (stereo unspecified),activity,[7],-73.8%
same,"activity change, negative = inhibition",[8],0.442% [at 19.1 µM]
same,activity,[9],-0.108%
same,activity,[10],1.8%
same,Potency,[11],inactive
same,Potency,[5],inactive
same,"activity change, negative = inhibition",[12],-10.9% [at 11.6 µM] (inactive)
CC1CCCCCCCc2cc(O)cc(O)c2C(=O)O1 (stereo unspecified),activity,[7],-69.9%
same,Potency,[8],30.4 µM (active)
same,activity,[9],-60.9%
same,activity,[10],-64.4%
same,Potency,[11],inactive
same,Potency,[5],inactive
same,Potency,[12],inactive
C=C1C[C@]23C[C@@]1(O)CC[C@H]2[C@@]12C=C[C@H](O)[C@@](C)(C(=O)O1)[C@H]2[C@@H]3C(=O)O,outcome,[1],inactive
same,outcome,[2],inactive
same,Potency,[11],inactive
same,Potency,[5],inactive
same,Potency,[6],inactive
COc1cc(/C=C/C(=O)OC[C@H]2O[C@@H](OC3OC=C(C(=O)O)C4C(O)CC(C)(O)C34)[C@H](O)[C@@H](O)[C@@H]2O)cc(OC)c1O (stereo partly specified),activity,[7],-54.7%
same,"activity change, negative = inhibition",[8],-2.09% [at 19.1 µM]
same,activity,[9],0.931%
same,activity,[10],-3.81%
same,Potency,[11],inactive
same,Potency,[5],inactive
same,Potency,[12],inactive
C[C@]1(C2CCCC2)Cc2cc(OCC(=O)O)c(Cl)c(Cl)c2C1=O,activity,[7],-5.66%
same,"activity change, negative = inhibition",[8],-6.29%
same,activity,[9],-48.2%
same,activity,[10],-6.93%
same,Potency,[11],inactive
same,Potency,[5],inactive
same,Potency,[12],inactive
COc1ccc(CC(NC(C)=O)C(=O)O)cc1 (stereo unspecified),activity,[7],-71.7%
same,"activity change, negative = inhibition",[8],0%
same,activity,[9],1.04%
same,activity,[10],-0.971%
same,Potency,[11],inactive
same,Potency,[5],inactive
same,Potency,[12],inactive
same,Potency,[6],4.74 µM (active)
COc1ccccc1CN[C@H]1CCCN[C@H]1c1ccccc1,activity,[7],0.295%
same,"activity change, negative = inhibition",[8],7.32%
same,activity,[9],-6.63%
same,activity,[10],-0.84%
same,Potency,[11],inactive
same,Potency,[5],inactive
same,Potency,[12],inactive
same,Potency,[6],inactive
O=C(COCC(=O)N1CCN(C(c2ccccc2)c2ccccc2)CC1)Nc1ccc(Cl)cc1C(=O)O,activity,[7],-5.29%
same,"activity change, negative = inhibition",[8],-4.07%
same,activity,[9],-44.4%
same,activity,[10],-8.81%
same,Potency,[11],inactive
same,Potency,[5],inactive
same,Potency,[12],inactive
same,Potency,[6],inactive
C=C[C@H]1[C@H](O[C@@H]2O[C@H](CO)[C@@H](O)[C@H](O)[C@H]2O)OC=C(C(=O)OC)[C@H]1CCO,activity,[7],-72.1%
same,"activity change, negative = inhibition",[8],-3.63%
same,activity,[9],-12.2%
same,activity,[10],-3.1%
same,Potency,[11],inactive
same,Potency,[5],inactive
same,Potency,[12],inactive
COc1cc(/C=C/C(=O)OCC2OC(OC3(CO)OC(CO)C(O)C3O)C(O)C(O)C2O)ccc1O (stereo unspecified),activity,[7],-68.2%
same,"activity change, negative = inhibition",[8],-1.33% [at 29.8 µM]
same,activity,[9],-1.16%
same,activity,[10],3.04%
same,Potency,[11],inactive
same,Potency,[5],inactive
same,Potency,[12],inactive
same,Potency,[6],inactive
Cc1ccc([C@@H]2CC=C(C(=O)O)[C@H](c3ccc(C(C)(C)C)cc3)N2S(=O)(=O)c2ccc(C)cc2)cc1,outcome,[1],inactive
same,activation,[2],5.81% [at 17.1 µM] (inactive)
same,outcome,[13],inactive
same,"activity change, negative = inhibition",[3],-12.2% [at 30.8 µM] (inactive)
same,activation,[4],14.8% [at 30.8 µM] (inactive)
same,Potency,[11],inactive
same,Potency,[5],inactive
same,Potency,[12],inactive
same,Potency,[6],inactive
COc1c(O)cc2c(c1O)C(=O)O[C@H](C)[C@H]2O,activity,[7],-42.1%
same,"activity change, negative = inhibition",[8],0.552%
same,activity,[9],0.175%
same,activity,[10],0.108%
same,Potency,[11],inactive
same,Potency,[5],inactive
same,Potency,[12],inactive
O=C(CCc1ccccc1)c1c(O)c([C@@H]2O[C@H](CO)[C@@H](O)[C@H](O)[C@H]2O)c(O)c([C@@H]2O[C@H](CO)[C@@H](O)[C@H](O)[C@H]2O)c1O,activity,[7],-89.3%
same,"activity change, negative = inhibition",[8],2.13% [at 19.1 µM]
same,activity,[9],-0.132%
same,activity,[10],4.21%
same,Potency,[11],inactive
same,Potency,[5],inactive
same,Potency,[12],inactive
C=C[C@H]1[C@H](O[C@@H]2O[C@H](CO)[C@@H](O)[C@H](OC(=O)/C=C/c3ccc(O)c(OC)c3)[C@H]2O)OC=C2C(=O)OCC[C@]21O,activity,[7],-63.6%
same,"activity change, negative = inhibition",[8],-8.69% [at 29.8 µM]
same,activity,[9],-4.35%
same,activity,[10],-4.62%
same,Potency,[11],inactive
same,Potency,[5],inactive
Nc1ncnc2c1ncn2[C@H]1O[C@@H](C(=O)N2CCN(CC(=O)Nc3cccc4c3CNC4=O)CC2)[C@H](O)[C@@H]1O,activity,[7],-12.8%
same,Potency,[8],21.5 µM (active)
same,activity,[9],-14.5%
same,activity,[10],-35.1%
same,Potency,[11],inactive
same,Potency,[5],inactive
same,Potency,[12],inactive
OC[C@H]1O[C@@H](OCCc2ccccc2)[C@H](O[C@@H]2OC[C@@H](O)[C@H](O)[C@H]2O)[C@@H](O)[C@@H]1O,activity,[7],-76.4%
same,"activity change, negative = inhibition",[8],0% [at 29.8 µM]
same,activity,[9],3.88%
same,activity,[10],-1.31%
same,Potency,[11],inactive
same,Potency,[5],inactive
same,Potency,[12],inactive
same,Potency,[6],4.12 µM (active)
C=C1CC/C=C(/CO)C(=O)C[C@@H]2[C@@H]1C[C@@]2(C)COC(C)=O,activity,[7],-65.6%
same,"activity change, negative = inhibition",[8],0%
same,activity,[9],0.048%
same,activity,[10],1.6%
same,Potency,[11],inactive
same,Potency,[5],inactive
same,Potency,[12],inactive
same,Potency,[6],11.9 µM (active)
COc1cc(C2Oc3c(OC)cc(CCCO)cc3C2CO)ccc1O (stereo unspecified),activity,[7],-80.9%
same,"activity change, negative = inhibition",[8],-2.79%
same,activity,[9],-9.4%
same,activity,[10],-8.69%
same,Potency,[11],inactive
same,Potency,[5],inactive
same,Potency,[12],inactive
same,Potency,[6],13.1 µM (active)
